High-throughput results as filed in PubChem BioAssay.
hgDAF12 agonist: agonists of H. glycines DAF-12 nuclear receptor. HEK293 GAL4-hgDAF12 UAS-luciferase reporter, agonist luminescence; normalized to butyrate control. activation, % at 6.8 µM. hit rate 1.8% among 370,000;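 active = activation above a cutoff set at the mean of all screened compounds plus 3 SD, cut at about 10% in these data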;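 also: 0% = DMSO wells and 100% = sodium butyrate wells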
SMARCA2 act: increases SMARCA2 function in MMTV reporter cells; activation, % at 9.1 µM; MG213 cells, MMTV-luciferase reporter, dexamethasone, overnight; hit rate 1% among 370,000; AID 652017; in the data active = activation above about 7.8%;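 also: 0% = vehicle wells and 100% = reference activator wells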
ssDAF12 agonist: activators of S. stercoralis DAF-12 nuclear receptor; HEK293 ssDAF-12/GRIP1 lit1-tk-luc reporter, luminescence; % of 3 µM dafachronic acid response; AID 652126; hit rate 1% among 370,000; activation, % at 6.8 µM;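 active = activation above the mean over all tested compounds plus 3 SD, cut at about 0.9% in these data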;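 also: 0% = DMSO-only wells and 100% = 3 µM delta7-dafachronic acid wells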
DAX1 inh-1: inhibitors of DAX1 repression of SF-1 activated StAR promoter | HEK293T StAR-luciferase reporter, SF-1/DAX-1 repression relief | inhibition, % at 6.8 µM | hit rate 1.1% among 370,000 | AID 652010;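 active = inhibition above the mean over all tested compounds plus 3 SD, cut at about 3.6% in these data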;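 also: 0% = DAX-1 cells with DMSO and 100% = cells lacking DAX-1 with DMSO; higher inhibition means more luminescence from relief of DAX-1 repression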
hcDAF12 agonist: activators of H. contortus DAF-12 nuclear receptor; HEK293 hcDAF-12 lit1-tk-luc reporter, luminescence; 0% DMSO, 100% Δ7-dafachronic acid; activation, % at 6.8 µM; hit rate 1.4% among 370,000; AID 652067;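 active = activation above the mean of all tested compounds plus 3 SD, cut at about 5.5% in these data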;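 also: 100% = response to 3 µM Δ7-dafachronic acid high control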
DAX1 inh-2: inhibits human nuclear receptor DAX1; HEK293 Gal4-DAX1 luciferase reporter, luminescence; inhibition, % at 6.75 µM; hit rate 0.99% among 340,000; AID 504766;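 active = inhibition above the mean over all tested compounds plus 3 SD, cut at about 4.2% in these data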;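 also: 0% = DAX1-transfected cells with DMSO and 100% = empty-vector control cells with DMSO; inhibition shows as a rise in luminescence from relieved DAX1 repression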
Target sequence (P51843 207-470 limits assumed): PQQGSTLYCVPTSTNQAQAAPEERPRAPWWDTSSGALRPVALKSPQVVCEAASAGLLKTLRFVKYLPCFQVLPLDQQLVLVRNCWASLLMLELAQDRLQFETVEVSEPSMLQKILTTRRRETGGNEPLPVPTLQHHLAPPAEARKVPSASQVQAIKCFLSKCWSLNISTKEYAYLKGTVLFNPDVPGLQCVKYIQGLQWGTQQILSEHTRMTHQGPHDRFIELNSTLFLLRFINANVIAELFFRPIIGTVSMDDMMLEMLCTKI
DAX1 conf: confirmation of human DAX1 (NR0B1) inhibitors; shares compounds with DAX1 inh-1; HEK293T StAR-promoter luciferase reporter, SF-1/DAX-1 repression; inhibition, % at 6.8 µM; hit rate 87% among 2,400; AID 652134;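 active = inhibition above the average of every tested compound plus 3 SD, cut at about 3.8% in these data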;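 also: 0% = DAX-1 cells with DMSO and 100% = no DAX-1 control cells with DMSO; active compounds raise luminescence by relieving repression of the StAR reporter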
SF1 mutant ctr: nonselective inhibitor or artifact in SF-1 mutant DAX1 counter-screen | shares compounds with DAX1 inh-1 | hit rate 78% among 2,400 | HEK293 StAR-luciferase, SF-1 AF2 mutant, luminescence | inhibition, % at 6.8 µM;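 active = inhibition above the mean of all tested compounds plus 3 SD, cut at about 3% in these data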;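 also: 0% = DAX-1 transfected cells with DMSO and 100% = cells without DAX-1 with DMSO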
Starred values were filed as active, the others as inactive; . = no result given. In the library only some 4.8% were active in any assay of this set; here they are far more common.

SMILES	hgDAF12 agonist	SMARCA2 act	ssDAF12 agonist	DAX1 inh-1	hcDAF12 agonist	DAX1 inh-2	DAX1 conf	SF1 mutant ctr
Cc1cnc(C(=O)N(c2ccccc2)C(c2ccccc2)c2nc3ccccc3[nH]2)cn1 (configuration not stated)	9	3	0	6.0*	3	.	5.0*	3.7*
Clc1ccc(-c2nc3ccc(Br)cn3c2Cc2ccsc2)cc1	8	-1	1	5.2*	2	.	5.2*	2
CCCCn1c(N)c(N(CCOC)C(=O)COC(=O)COc2c(C)cccc2C)c(=O)[nH]c1=O	-2	-4	-1	1	-2	1	.	.
COCCCn1c(C(=O)NCCC2=CCCCC2)cc2c(=O)n3ccccc3nc21	-1	0	-1	-1	-1	0	.	.
O=C(CN1CCC(C(=O)c2ccc(Cl)cc2)CC1)NC1CCCC1	-1	-2	-1	0	-2	0	.	.
O=C(N/N=C/c1cccc([N+](=O)[O-])c1)c1cnccn1	2	3	-1	0	4	0	.	.
CC(C)C(OC(=O)C1=Cc2ccccc2OC1)C(=O)NCC1CCCO1 (configuration not stated)	15*	1	0	5.0*	4	1	2	5.2*
COc1cc(NC(=O)c2ccc(Br)o2)ccc1NC(=O)C(C)C	0	1	-1	0	0	1	.	.
Cc1cccc(NC(=O)c2ccc3c(=O)n4c(nc3c2)CCCCC4)n1	8	0	-1	7.0*	5	-1	6.2*	3
COc1ccc(Cc2nc3ccc(C(=O)N4CCCC4)cc3o2)cc1	11*	3	1.1*	8.3*	2	3	9.2*	3.4*
O=C(NCCc1cccc(Cl)c1)c1cccs1	11*	4	-2	4.5*	4	0	6.6*	3.8*
O=S(=O)(c1cccc(-c2csc(-c3cccnc3)n2)c1)N1CCOCC1	0	-5	-2	-1	-3	-1	.	.
COc1ccc(NC(=O)CSc2nnc(NC(=O)C3CCC3)s2)cc1	0	-2	-1	0	-2	0	.	.
CN(C)c1ccc(NC(=O)c2cnsn2)cc1	10	1	0	6.3*	3	-1	7.4*	2
CC1(C)CC(=O)C(C=Nc2ccccc2)=C(O)C1	-1	3	-1	0	0	1	.	.
O=C(Nc1ccccc1F)c1ccc(C(=O)c2ccccc2)cc1	12*	4	-1	4.7*	3	1	7.0*	4.4*
COc1cc2c(O)c3c(c(-c4ccc5c(c4)OCO5)c2cc1OC)C(=O)OC3	-6	2	-2	6.6*	-2	-1	15*	-5
CCC(=O)C1CCCN(C(=O)c2ccc3nc(-c4cccc(OC)c4)oc3c2)C1 (configuration not stated)	10	5	0	7.0*	5	0	8.3*	5.7*
COc1ccccc1Cc1c(-c2ccc(C)cc2)nc2c(C)cc(Br)cn12	5	-4	1	5.3*	3	.	0	0
Cc1cc(F)ccc1-c1cc(C(=O)Nc2ccc(F)cc2)[nH]n1	12*	1	0	9.6*	2	.	11*	5.6*
CCCC(=O)Nc1ccc(NC(=O)c2ccccc2)nc1	5	5	0	4.7*	3	1	13*	6.6*
COc1cccc(OCC(O)CN2CCN(c3ccc(F)cc3)CC2)c1 (configuration not stated)	-3	-1	-1	0	0	-1	.	.
CC(=O)c1sc(NC(=O)c2c(F)cccc2F)nc1-c1ccccc1	-2	2	-1	0	-2	1	.	.
O=C(c1cc(COc2cccc(C(F)(F)F)c2)on1)N1CCCC1	3	3	-1	0	-1	1	.	.
CCc1ccc(NC(=O)C(=O)NCCN2CCN(C(=O)c3ccco3)CC2)cc1	0	0	-2	0	-3	-1	.	.
